# Like-named read-outs stand apart in the source and are kept apart here.
# How the values were obtained:
# LRRK2 = conditions: concentration: 1 μM, replicates: in singlicate; n = 1
# LTK = conditions: n = 1
# LYN = conditions: concentration: 1 μM, replicates: in singlicate; n = 1
# LZK = system: T1, LZK; conditions: concentration: 1 μM, replicates: in singlicate; n = 1
# T1 construct: gene MAP3K13
# MAK = conditions: concentration: 1 μM, replicates: in singlicate; n = 1
# MAP3K15 = conditions: concentration: 1 μM, replicates: in singlicate; n = 1
# MAP3K1 = conditions: concentration: 1 μM, replicates: in singlicate; n = 1
# MAP3K2 = conditions: concentration: 1 μM, replicates: in singlicate; n = 1
# MAP3K3 = conditions: concentration: 1 μM, replicates: in singlicate; n = 1
# MAP3K4 = conditions: concentration: 1 μM, replicates: in singlicate; n = 1
# MAP4K2 = conditions: concentration: 1 μM, replicates: in singlicate; n = 1
# MAP4K3 = conditions: concentration: 1 μM, replicates: in singlicate; n = 1
# MAP4K4 = conditions: concentration: 1 μM, replicates: in singlicate; n = 1
# MAP4K5 = conditions: concentration: 1 μM, replicates: in singlicate; n = 1
# MAPKAPK2 = conditions: concentration: 1 μM, replicates: in singlicate; n = 1
# MAPKAPK5 = conditions: concentration: 1 μM, replicates: in singlicate; n = 1
# MARK1 = conditions: concentration: 1 μM, replicates: in singlicate; n = 1
# MARK2 = conditions: concentration: 1 μM, replicates: in singlicate; n = 1
# MARK3 = conditions: concentration: 1 μM, replicates: in singlicate; n = 1
# MARK4 = conditions: concentration: 1 μM, replicates: in singlicate; n = 1
# [1] = concentration: 1 μM, replicates: in singlicate
# 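Also: KINOMEscan kinase panel screen.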
smiles,measurement,setting,value
Cn1cncc1-c1cc2c(Nc3ccc(OCc4ccccc4)cc3)ncnc2cn1 [GW281179],%Inh,LRRK2,10%
same,%Inh,LTK; [1],4%
same,%Inh,LYN,0%
same,%Inh,LZK,0%
same,%Inh,MAK,19%
same,%Inh,MAP3K15,0%
same,%Inh,MAP3K1,0%
same,%Inh,MAP3K2,0%
same,%Inh,MAP3K3,0%
same,%Inh,MAP3K4,15%
same,%Inh,MAP4K2,0%
same,%Inh,MAP4K3,0%
same,%Inh,MAP4K4,1%
same,%Inh,MAP4K5,0%
same,%Inh,MAPKAPK2,24%
same,%Inh,MAPKAPK5,0%
same,%Inh,MARK1,0%
same,%Inh,MARK2,0%
same,%Inh,MARK3,0%
same,%Inh,MARK4,11%
CS(=O)(=O)Cc1ccc(Nc2nccc(-c3c(-c4cccc(NC(=O)C5CCCCC5)c4)nn4ncccc34)n2)cc1 [GSK350559],%Inh,LRRK2,20%
same,%Inh,LTK; 1 µM,0%
same,%Inh,LYN,16%
same,%Inh,LZK,0%
same,%Inh,MAK,0%
same,%Inh,MAP3K15,38%
same,%Inh,MAP3K1,30%
same,%Inh,MAP3K2,15%
same,%Inh,MAP3K3,19%
same,%Inh,MAP3K4,11%
same,%Inh,MAP4K2,36%
same,%Inh,MAP4K3,0%
same,%Inh,MAP4K4,0%
same,%Inh,MAP4K5,10%
same,%Inh,MAPKAPK2,0%
same,%Inh,MAPKAPK5,39%
same,%Inh,MARK1,37%
same,%Inh,MARK2,0%
same,%Inh,MARK3,0%
same,%Inh,MARK4,5%
Nc1ncnc2occ(-c3ccc4c(c3)CCN4C(=O)Cc3cc(F)ccc3F)c12 [GSK2645446],%Inh,LRRK2,0%
same,%Inh,LTK; [1],0%
same,%Inh,LYN,0%
same,%Inh,LZK,0%
same,%Inh,MAK,0%
same,%Inh,MAP3K15,0%
same,%Inh,MAP3K1,0%
same,%Inh,MAP3K2,6%
same,%Inh,MAP3K3,0%
same,%Inh,MAP3K4,50%
same,%Inh,MAP4K2,0%
same,%Inh,MAP4K3,35%
same,%Inh,MAP4K4,0%
same,%Inh,MAP4K5,11%
same,%Inh,MAPKAPK2,11%
same,%Inh,MAPKAPK5,0%
same,%Inh,MARK1,0%
same,%Inh,MARK2,0%
same,%Inh,MARK3,0%
same,%Inh,MARK4,0%
O=C1NC(=O)C(c2ccc(Cl)cc2)=C1Nc1ccc(O)cc1 [SB-340867],%Inh,LRRK2,0%
same,%Inh,LTK; [1],0%
same,%Inh,LYN,8%
same,%Inh,LZK,0%
same,%Inh,MAK,7%
same,%Inh,MAP3K15,7%
same,%Inh,MAP3K1,0%
same,%Inh,MAP3K2,0%
same,%Inh,MAP3K3,11%
same,%Inh,MAP3K4,28%
same,%Inh,MAP4K2,0%
same,%Inh,MAP4K3,0%
same,%Inh,MAP4K4,0%
same,%Inh,MAP4K5,0%
same,%Inh,MAPKAPK2,8%
same,%Inh,MAPKAPK5,0%
same,%Inh,MARK1,0%
same,%Inh,MARK2,1%
same,%Inh,MARK3,20%
same,%Inh,MARK4,0%
c1ccc(-c2ccnc3[nH]ccc23)cc1 [SB-693578],%Inh,LRRK2,44%
same,%Inh,LTK; [1],0%
same,%Inh,LYN,0%
same,%Inh,LZK,11%
same,%Inh,MAK,0%
same,%Inh,MAP3K15,26%
same,%Inh,MAP3K1,19%
same,%Inh,MAP3K2,50%
same,%Inh,MAP3K3,5%
same,%Inh,MAP3K4,12%
same,%Inh,MAP4K2,32%
same,%Inh,MAP4K3,22%
same,%Inh,MAP4K4,0%
same,%Inh,MAP4K5,0%
same,%Inh,MAPKAPK2,26%
same,%Inh,MAPKAPK5,0%
same,%Inh,MARK1,100%
same,%Inh,MARK2,0%
same,%Inh,MARK3,0%
same,%Inh,MARK4,62%
O=C1NC(=O)C(c2ccc(Cl)cc2)=C1Nc1cccc(Cl)c1 [SB-317651],%Inh,LRRK2,0%
same,%Inh,LTK; [1],0%
same,%Inh,LYN,22%
same,%Inh,LZK,6%
same,%Inh,MAK,16%
same,%Inh,MAP3K15,0%
same,%Inh,MAP3K1,0%
same,%Inh,MAP3K2,0%
same,%Inh,MAP3K3,0%
same,%Inh,MAP3K4,1%
same,%Inh,MAP4K2,6%
same,%Inh,MAP4K3,1%
same,%Inh,MAP4K4,0%
same,%Inh,MAP4K5,0%
same,%Inh,MAPKAPK2,0%
same,%Inh,MAPKAPK5,0%
same,%Inh,MARK1,0%
same,%Inh,MARK2,13%
same,%Inh,MARK3,6%
same,%Inh,MARK4,0%
COc1ccc(CSc2nnc(-c3ccc4c(c3)CCO4)o2)cc1,%Inh,LRRK2,0%
same,%Inh,LTK; [1],0%
same,%Inh,LYN,0%
same,%Inh,LZK,3%
same,%Inh,MAK,0%
same,%Inh,MAP3K15,0%
same,%Inh,MAP3K1,0%
same,%Inh,MAP3K2,0%
same,%Inh,MAP3K3,0%
same,%Inh,MAP3K4,8%
same,%Inh,MAP4K2,0%
same,%Inh,MAP4K3,0%
same,%Inh,MAP4K4,0%
same,%Inh,MAP4K5,0%
same,%Inh,MAPKAPK2,0%
same,%Inh,MAPKAPK5,0%
same,%Inh,MARK1,0%
same,%Inh,MARK2,21%
same,%Inh,MARK3,0%
same,%Inh,MARK4,0%
Fc1ccc(-c2nc[nH]c2-c2ccncc2)cc1 [SB-217360],%Inh,LRRK2,0%
same,%Inh,LTK; [1],0%
same,%Inh,LYN,0%
same,%Inh,LZK,0%
same,%Inh,MAK,5%
same,%Inh,MAP3K15,3%
same,%Inh,MAP3K1,0%
same,%Inh,MAP3K2,18%
same,%Inh,MAP3K3,0%
same,%Inh,MAP3K4,0%
same,%Inh,MAP4K2,0%
same,%Inh,MAP4K3,2%
same,%Inh,MAP4K4,10%
same,%Inh,MAP4K5,0%
same,%Inh,MAPKAPK2,0%
same,%Inh,MAPKAPK5,0%
same,%Inh,MARK1,12%
same,%Inh,MARK2,4%
same,%Inh,MARK3,0%
same,%Inh,MARK4,30%
COC(=O)c1cccc(NC(=O)NC2CCN(c3ccnc(Nc4ccc(F)cc4)n3)C2)c1 (centres unmarked) [GSK1379725],%Inh,LRRK2,5%
same,%Inh,LTK; [1],17%
same,%Inh,LYN,0%
same,%Inh,LZK,6%
same,%Inh,MAK,16%
same,%Inh,MAP3K15,0%
same,%Inh,MAP3K1,8%
same,%Inh,MAP3K2,11%
same,%Inh,MAP3K3,0%
same,%Inh,MAP3K4,24%
same,%Inh,MAP4K2,0%
same,%Inh,MAP4K3,0%
same,%Inh,MAP4K4,1%
same,%Inh,MAP4K5,0%
same,%Inh,MAPKAPK2,15%
same,%Inh,MAPKAPK5,0%
same,%Inh,MARK1,0%
same,%Inh,MARK2,0%
same,%Inh,MARK3,42%
same,%Inh,MARK4,0%
CNc1cc(-c2ccc3c(N)n[nH]c3c2)nc(N)n1 [GSK2224810],%Inh,LRRK2,0%
same,%Inh,LTK; [1],0%
same,%Inh,LYN,0%
same,%Inh,LZK,18%
same,%Inh,MAK,0%
same,%Inh,MAP3K15,0%
same,%Inh,MAP3K1,0%
same,%Inh,MAP3K2,0%
same,%Inh,MAP3K3,0%
same,%Inh,MAP3K4,0%
same,%Inh,MAP4K2,22%
same,%Inh,MAP4K3,20%
same,%Inh,MAP4K4,0%
same,%Inh,MAP4K5,0%
same,%Inh,MAPKAPK2,49%
same,%Inh,MAPKAPK5,0%
same,%Inh,MARK1,0%
same,%Inh,MARK2,7%
same,%Inh,MARK3,0%
same,%Inh,MARK4,0%
